Laboratory results from PubChem BioAssay.
Active and inactive are the calls of the source.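 Rule for the calls, unless noted: active = fluorescence slope higher than the sample average by over 3 SD (cut at about -0.22 in these data, passing the limit was not always enough); inactive = the rest.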

What was measured:
[1] = inhibitors of TNFa-induced NFkB p65 translocation, primary screen, imaging, HUVEC, MLSMR starter and 10KST1 sets (AID 438;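 active = inhibition above 20% together with a positive visual image hit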;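 note: compound added about 3h40 before a 20 min TNFalpha stimulation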;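 for inhibition: signal is the nuclear over cytoplasmic p65 intensity ratio per well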); settings: HUVEC TNFa-induced p65 nuclear translocation; cell count: measured here: nuclei count (cytotoxicity indicator), at 2.08 µM; inhibition: at 2 µM, stronger effect = higher value, 0% TNFa-plus-vehicle, 100% no-TNFa wells
[2] = inhibitors of mutant huntingtin aggregation, primary screen, imaging, exon1htt(103Q)mCFP cells, high-content imaging (AID 483;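 active = visual image review flags a hit and inhibition of aggregation exceeds 20%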;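 note: compound exposure lasted 3 days before fixation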;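 for nuclei count: percent of the per-plate median nuclei count of sample wells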); settings: exon1htt(103Q)mCFP cell line, aggregate imaging, at 2 µM; inhibition of aggregation: stronger effect = higher value; nuclei count: measured here: cell count, toxicity
[3] = inhibitors of E-selectin induction by TNFa, primary screen, imaging, HUVEC, immunofluorescence, MLSMR starter and 10KST1 sets (AID 487;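 active = visually confirmed hit in the image check and inhibition above 20%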;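 for inhibition: signal is fraction of cell area covered by stained E-selectin grains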;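 for nuclei count: 100% = median nuclei count of all wells on the same plate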); settings: HUVEC TNFalpha-induced E-selectin immunofluorescence imaging, at 2 µM; inhibition: stronger effect = higher value; nuclei count: measured here: cell number, toxicity
[4] = target: Voltage-gated potassium channel subunit beta-2 (Rattus norvegicus) (UniProt P62483); assay: KvBeta enzyme negative modulators, primary screen, biochemical, NADPH fluorescence (AID 622); settings: recombinant KvBeta, 4-cyanobenzaldehyde reduction, at 10 µM, stronger effect = higher value;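 note: slope of raw intensity against log time taken from 70 to 1610 s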
Sequence of Voltage-gated potassium channel subunit beta-2 (Rattus norvegicus) (P62483 whole entry, looked up): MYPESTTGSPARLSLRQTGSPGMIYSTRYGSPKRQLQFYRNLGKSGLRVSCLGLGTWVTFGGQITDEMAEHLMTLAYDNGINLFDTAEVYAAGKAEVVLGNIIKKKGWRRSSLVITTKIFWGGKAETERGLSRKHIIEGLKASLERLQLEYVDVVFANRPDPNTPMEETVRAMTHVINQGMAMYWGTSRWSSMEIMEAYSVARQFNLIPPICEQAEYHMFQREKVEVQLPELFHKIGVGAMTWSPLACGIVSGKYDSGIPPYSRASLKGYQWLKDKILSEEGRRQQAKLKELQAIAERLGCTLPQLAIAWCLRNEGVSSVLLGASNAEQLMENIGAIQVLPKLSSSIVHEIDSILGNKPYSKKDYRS

[5] = target: Voltage-gated potassium channel subunit beta-2 (Rattus norvegicus) (UniProt P62483); assay: KvBeta positive modulators, primary screen, biochemical, NADPH fluorescence (AID 623;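 active = NADPH fluorescence slope more negative than the mean of all samples by about 3 SD, 99.7% confidence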;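 note: fluorescence intensity change per second fitted from 20 to 320 s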); settings: Recombinant KvBeta, NADPH fluorescence decrease slope, 10 min; at 10 µM; stronger effect = lower value
[6] = target: Alpha-2C adrenergic receptor (Homo sapiens) (UniProt P18825); assay: modulators of alpha2C/GIRK thallium flux, primary screen, cell-based, HEK293 alpha2C/GIRK1/2 (AID 624;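 active = fluorescence slope after compound addition differing from the mean of all screened samples at 99.7% confidence, in either direction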;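 note: slope of fluorescence ratio to pre-addition baseline per second over 15 to 24 s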); settings: thallium flux BTC fluorescence, at 10 µM, actives lie on both sides
Sequence of Alpha-2C adrenergic receptor (Homo sapiens) (P18825 whole entry, looked up): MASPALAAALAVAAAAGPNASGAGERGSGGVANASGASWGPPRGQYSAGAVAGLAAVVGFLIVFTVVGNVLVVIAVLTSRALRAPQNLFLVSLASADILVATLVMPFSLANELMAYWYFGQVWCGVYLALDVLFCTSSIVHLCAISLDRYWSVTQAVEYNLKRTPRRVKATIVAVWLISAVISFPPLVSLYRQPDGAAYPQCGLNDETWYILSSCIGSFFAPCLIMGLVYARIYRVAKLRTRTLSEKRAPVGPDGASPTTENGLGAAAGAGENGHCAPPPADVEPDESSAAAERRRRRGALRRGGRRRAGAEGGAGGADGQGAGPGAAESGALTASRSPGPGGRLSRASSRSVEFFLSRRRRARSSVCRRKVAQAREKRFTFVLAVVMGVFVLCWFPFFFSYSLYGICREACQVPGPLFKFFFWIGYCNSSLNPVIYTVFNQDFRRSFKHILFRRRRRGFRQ

[7] = inhibitors of Sendai virus-induced IRF3 signaling, primary screen, TLR/RLR signaling modifier project, cell-based, Sendai virus stimulus, luciferase, 10K MLSCN set (AID 602276;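 active = inhibition at or above 50% at 10 µM; inactive = inhibition below 50%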;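 note: firefly luciferase from ISG56 promoter only with Renilla not read in this screen; 0% = Sendai virus plus DMSO and 100% = medium plus DMSO without virus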); settings: HEK293 RL24 IRF3 luciferase reporter, at 10 µM, stronger effect = higher value
[8] = inhibitors of poly I:C-induced TLR3 signaling, primary screen, cell-based, poly I:C stimulus, luciferase, 10K MLSCN set (AID 602277;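 active = inhibition of the reporter signal at or above 50%; inactive = inhibition below 50%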); settings: HEK293-TLR3 RL24 IRF3 luciferase reporter, at 10 µM, stronger effect = higher value

| Structure (SMILES) | cell count [1] | inhibition [1] | inhibition of aggregation [2] | nuclei count [2] | inhibition [3] | nuclei count [3] | fluorescence slope [4] | NADPH fluorescence slope [5] | slope [6] | inhibition [7] | inhibition [8] |
| --- | --- | --- | --- | --- | --- | --- | --- | --- | --- | --- | --- |
| O=C(c1ccccc1)N1CCN(CC2CC=CCC2)CC1 (stereo not drawn) | 391 | -9.9% (inactive) | 21.1% (inactive) | 91% | -93.3% (inactive) | 69.8% | -0.304 (inactive) | 2.3e-05 (inactive) | 0.00325 (inactive) | 6.11% (inactive) | 19.5% (inactive) |
| Cc1cc(C)n(CC(=O)NC2CCCCC2)n1 | 406 | -0.6% (inactive) | -4.9% (inactive) | 105% | -225% (inactive) | 114% | -0.468 (inactive) | -1.5e-06 (inactive) | 0.00622 (inactive) | 14.7% (inactive) | 18% (inactive) |
| Cn1c(=O)[nH]c(=O)c2c1nc(NCCCn1ccnc1)n2Cc1ccccc1 | 433 | 0.3% (inactive) | -7.8% (inactive) | 130% | -46.4% (inactive) | 119% | -0.603 (inactive) | -3.4e-05 (inactive) | 0.00342 (inactive) | -9.45% (inactive) | -6.06% (inactive) |
| O=C(Cn1c(C(=O)NCC2CCCO2)cc2sccc21)c1ccccc1 (stereo not drawn) | 280 | -13.4% (inactive) | 20.2% (inactive) | 80% | -77.7% (inactive) | 99.3% | -0.611 (inactive) | 5.3e-06 (inactive) | 0.00924 (inactive) | 5.12% (inactive) | 4.66% (inactive) |
| O=C(NCC(c1cccnc1)N1CCN(c2ccc(F)cc2)CC1)OCc1ccccc1 (stereo not drawn) | 568 | -6.4% (inactive) | -3.7% (inactive) | 128% | -34.3% (inactive) | 126% | -0.605 (inactive) | 7e-06 (inactive) | 0.00599 (inactive) | 17.1% (inactive) | 1.38% (inactive) |
| Cc1sc2nc(SCC(=O)N3CCN(CCO)CC3)n(-c3ccccc3)c(=O)c2c1C | 397 | 7% (inactive) | -7.3% (inactive) | 111% | -55% (inactive) | 121% | -0.456 (inactive) | -4.5e-05 (inactive) | 0.00574 (inactive) | 16.8% (inactive) | 31% (inactive) |
| Cc1ccc2nc(NC(=O)Cn3cc4c(n3)CCCCC4)sc2c1 | 899 | 0.5% (inactive) | 4% (inactive) | 100% | -44.1% (inactive) | 123% | -0.581 (inactive) | -1.2e-05 (inactive) | 0.00613 (inactive) | -7.98% (inactive) | -11.8% (inactive) |
| COc1ccc(-c2noc(-c3ccccc3C(=O)Nc3cccnc3)n2)cc1 | 218 | 6.7% (inactive) | 0.1% (inactive) | 87.6% | -54.7% (inactive) | 95.3% | -0.601 (inactive) | 1.8e-05 (inactive) | 0.00583 (inactive) | 12.1% (inactive) | 12.9% (inactive) |
| COC(=O)c1ccc(COc2ccc(C3C4=C(CCCC4=O)Nc4onc(C)c43)cc2)cc1 (stereo not drawn) | 303 | -4.7% (inactive) | -8.3% (inactive) | 112% | -68.7% (inactive) | 118% | -0.479 (inactive) | -1.7e-05 (inactive) | 0.00693 (inactive) | -12.9% (inactive) | -23% (inactive) |
| CC(=O)NC1(C(F)(F)F)NC(=O)N(CC(C)C)C1=O (stereo not drawn) | 359 | 4% (inactive) | -8.3% (inactive) | 97.6% | -30.2% (inactive) | 101% | -0.5 (inactive) | 2e-05 (inactive) | 0.00596 (inactive) | -14.7% (inactive) | 14% (inactive) |
| CCC(=O)N1CCN(CCN=CC2=C(O)CC(C)(C)CC2=O)CC1 | 476 | 4% (inactive) | 1.1% (inactive) | 105% | 5.8% (inactive) | 111% | -0.518 (inactive) | -2.4e-05 (inactive) | 0.00473 (inactive) | 8.29% (inactive) | 11.4% (inactive) |
| CC(=O)c1ccc(NC(=O)CSc2nnc(-c3ccoc3C)n2Cc2ccccc2)cc1 | 366 | -4.2% (inactive) | 5.2% (inactive) | 98.2% | -35.8% (inactive) | 99.5% | -0.432 (inactive) | -2e-09 (inactive) | 0.00468 (inactive) | -9.45% (inactive) | -12% (inactive) |
| CC(C)(C)NC(=O)COC(=O)c1ccc(O)cc1 | 714 | -6.7% (inactive) | -18.1% (inactive) | 98.1% | 10% (inactive) | 101% | -0.625 (inactive) | 7.6e-06 (inactive) | 0.00738 (inactive) | -6.22% (inactive) | -8.12% (inactive) |
| Cn1nnnc1SCSc1nnnn1C | 626 | -16.6% (inactive) | 4.1% (inactive) | 56.1% | -58% (inactive) | 93.3% | -0.585 (inactive) | -4.7e-05 (inactive) | 0.00536 (inactive) | 0.0465% (inactive) | -3.07% (inactive) |
| O=C(CCC(=O)N(c1cccc(F)c1)C(C(=O)NC1CCCC1)c1ccncc1)Nc1cccnc1 (stereo not drawn) | 465 | 0.6% (inactive) | -8.2% (inactive) | 70.3% | -32.3% (inactive) | 108% | -0.5 (inactive) | -3.7e-05 (inactive) | 0.00449 (inactive) | 18.8% (inactive) | 20.4% (inactive) |
| Cn1c(=O)c2c(nc(CN3CCN(c4ccccc4F)CC3)n2CCN2CCOCC2)n(C)c1=O | 317 | -6.9% (inactive) | 13.3% (inactive) | 114% | -26.9% (inactive) | 107% | -0.288 (inactive) | -2.7e-05 (inactive) | 0.00647 (inactive) | 17.6% (inactive) | 17.1% (inactive) |
| CCOC(=O)c1cccc(NC(=O)CSc2nc3cccnc3n2C)c1 | 782 | -8.4% (inactive) | 0.7% (inactive) | 111% | -14.2% (inactive) | 105% | -0.526 (inactive) | 4.1e-06 (inactive) | 0.00563 (inactive) | -4.22% (inactive) | -23.7% (inactive) |
| CCN(CC)S(=O)(=O)c1ccc(C(=O)N2CCN=C2SCc2cccnc2)cc1 | 213 | -3.9% (inactive) | -5.6% (inactive) | 99.7% | -32.1% (inactive) | 122% | -0.587 (inactive) | -1.9e-05 (inactive) | 0.0061 (inactive) | -1.95% (inactive) | 9.81% (inactive) |
| CS(=O)(=O)Nc1ccccc1C(=O)O | 363 | -2.1% (inactive) | -4.3% (inactive) | 113% | -81.2% (inactive) | 121% | -0.411 (inactive) | -2.7e-05 (inactive) | 0.00253 (inactive) | 11.5% (inactive) | 33% (inactive) |
| CC(C)N(O)C(=O)NC(C)(C)C | 496 | 9.4% (inactive) | -1.8% (inactive) | 106% | 42.3% (inactive) | 103% | -0.494 (inactive) | -2.2e-05 (inactive) | 0.00463 (inactive) | 17.4% (inactive) | 15% (inactive) |
| O=C(COC(=O)c1cnccn1)Nc1ccc2c(c1)OCO2 | 589 | 7.8% (inactive) | -8% (inactive) | 103% | -56.6% (inactive) | 105% | -0.484 (inactive) | -2.2e-05 (inactive) | 0.00566 (inactive) | 5.28% (inactive) | 21.1% (inactive) |
| CN(C)c1ccc(C=Nc2ccc(N(C)C)cc2)cc1 | 345 | 3.4% (inactive) | -8.7% (inactive) | 106% | 14.2% (inactive) | 118% | -0.512 (inactive) | -3.7e-05 (inactive) | 0.00615 (inactive) | -5.99% (inactive) | -19% (inactive) |
| CCC(OC(=O)c1cccs1)C(=O)NCc1ccco1 (stereo not drawn) | 404 | 5.2% (inactive) | 10.4% (inactive) | 90.1% | -72.5% (inactive) | 118% | -0.44 (inactive) | -0.000112 (inactive) | 0.00455 (inactive) | 16.1% (inactive) | 25% (inactive) |
| CCOC(=O)Cn1c(S(=O)(=O)Cc2ccccc2)nc2ccccc21 | 811 | 5.5% (inactive) | -22.5% (inactive) | 110% | -135% (inactive) | 127% | -0.579 (inactive) | -1.4e-05 (inactive) | 0.00594 (inactive) | 9.42% (inactive) | 30.4% (inactive) |
| C/C(=C\C(=O)c1ccc(F)cc1)Nc1ccc(N2CCOCC2)cc1 | 412 | -7.9% (inactive) | 20.9% (inactive) | 86.5% | -1.4% (inactive) | 99.6% | -0.532 (inactive) | 3.5e-06 (inactive) | 0.00495 (inactive) | -13.9% (inactive) | -43.6% (inactive) |
| Cc1cc(N)n2nc(-c3ccccc3)cc2n1 | 492 | 1.2% (inactive) | 0% (inactive) | 98.3% | -15.5% (inactive) | 110% | -0.421 (inactive) | -8.6e-05 (inactive) | 0.00566 (inactive) | -31.2% (inactive) | -74.6% (inactive) |
| O=C(CSc1nnc(Cn2c(=O)sc3ccccc32)n1-c1ccccc1)Nc1nccs1 | 645 | 1.8% (inactive) | 9.1% (inactive) | 110% | -7.4% (inactive) | 104% | -0.58 (inactive) | -2.9e-05 (inactive) | 0.00712 (inactive) | 2.86% (inactive) | 16.4% (inactive) |
| Cc1nnc(NC(=O)CSc2nnc(-c3ccc(S(=O)(=O)N4CCCC4)cc3)n2C)s1 | 575 | -16.3% (inactive) | 14.6% (inactive) | 85.9% | -21.6% (inactive) | 91.4% | -0.495 (inactive) | -2.2e-05 (inactive) | 0.00452 (inactive) | 17.1% (inactive) | 17.7% (inactive) |
